{"source": "PubChem BioAssay", "key": {"[1]": {"assay": "resazurin metabolic signal in HepG2 cells – cell-based, resazurin fluorescence, 24 h, PK04 Diversity Set, profiling panel (AID 1172)", "settings": "HepG2 viability, higher = more signal"}, "[2]": {"assay": "budding yeast growth changes without added modifier – OD600, strain BY4716, 24 h, basal condition, primary screen (AID 1173)", "settings": "S. cerevisiae BY4716 growth, OD600, 24 h; higher = more signal, called active from +8 up or from −8 down"}, "[3]": {"assay": "viability profiling in MM1S myeloma cells – cell-based, resazurin fluorescence, basal, 24 h, PK04 Diversity Set, profiling panel (AID 1174);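 note: MM1S multiple myeloma cell line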", "settings": "higher = more signal, called active from +8 up or from −8 down"}, "[4]": {"molecular_target": "Dihydroorotate dehydrogenase (quinone), mitochondrial (Plasmodium falciparum (isolate 3D7)) (UniProt Q08210)", "sequence (Q08210 whole entry, looked up)": "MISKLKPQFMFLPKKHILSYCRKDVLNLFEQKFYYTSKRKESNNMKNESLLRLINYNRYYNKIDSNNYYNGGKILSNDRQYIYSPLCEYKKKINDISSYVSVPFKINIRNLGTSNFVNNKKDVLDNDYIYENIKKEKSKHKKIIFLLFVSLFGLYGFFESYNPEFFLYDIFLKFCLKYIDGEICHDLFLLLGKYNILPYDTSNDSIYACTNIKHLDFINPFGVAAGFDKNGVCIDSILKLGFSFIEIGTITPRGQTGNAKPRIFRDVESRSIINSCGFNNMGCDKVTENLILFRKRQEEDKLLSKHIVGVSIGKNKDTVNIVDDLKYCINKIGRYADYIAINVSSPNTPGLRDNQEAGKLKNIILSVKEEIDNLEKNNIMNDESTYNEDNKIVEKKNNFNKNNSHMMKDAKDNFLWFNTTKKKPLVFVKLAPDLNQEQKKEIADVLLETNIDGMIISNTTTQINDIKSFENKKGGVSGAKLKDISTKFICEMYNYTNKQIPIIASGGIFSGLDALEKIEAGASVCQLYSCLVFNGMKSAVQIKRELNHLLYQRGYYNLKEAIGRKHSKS", "assay": "inhibition of P. falciparum DHODH – biochemical, C-terminal His tag, absorbance 600 nm, primary screen (AID 1175);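 note: recombinant parasite enzyme with a five histidine tag at its C terminus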", "settings": "PfDHODH enzyme, DCIP absorbance 600 nm; higher = more signal, called active from +8 up or from −8 down"}, "[5]": {"assay": "inhibition of PAO1 biofilm formation – strain PAO1, LB-PBS medium, absorbance 600 nm, primary screen (AID 1176)", "settings": "P. aeruginosa PAO1 growth/biofilm, A600, 12 h; higher = more signal"}, "[6]": {"assay": "growth modulation of vineyard yeast isolate – strain RM11-1a, OD600, basal, 24 h, primary screen (AID 1177);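 note: cultures grown under basal conditions with no added stressor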", "settings": "S. cerevisiae RM11-1a growth, OD600, 24 h; higher = more signal, called active from +8 up or from −8 down"}, "[7]": {"assay": "growth of efflux-deficient E. coli DRC39 – strain DRC39, OD650, 24 h, E. coli filamentation inducers, primary screen (AID 1178);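 note: growth measured as culture turbidity by optical density at 650 nm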", "settings": "E. coli DRC39 acrAB, higher = more signal, called active from +8 up or from −8 down"}, "[8]": {"assay": "growth of efflux-deficient E. coli DRC39 – strain DRC39, OD650, 48 h, E. coli filamentation inducers, primary screen (AID 1179);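 note: screen aims at cell division blockers that make cells filament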", "settings": "E. coli DRC39 delta-acrAB growth, higher = more signal, called active from +8 up or from −8 down"}, "[9]": {"assay": "viability profiling in RPMI8226 myeloma cells – cell-based, resazurin fluorescence, basal, 24 h, PK04 Diversity Set, profiling panel (AID 1180);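 note: RPMI8826 multiple myeloma cell line at 5000 cells per well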", "settings": "higher = more signal"}, "[10]": {"molecular_target": "E3 ubiquitin-protein ligase XIAP (Homo sapiens) (UniProt P98170)", "sequence (P98170 whole entry, looked up)": "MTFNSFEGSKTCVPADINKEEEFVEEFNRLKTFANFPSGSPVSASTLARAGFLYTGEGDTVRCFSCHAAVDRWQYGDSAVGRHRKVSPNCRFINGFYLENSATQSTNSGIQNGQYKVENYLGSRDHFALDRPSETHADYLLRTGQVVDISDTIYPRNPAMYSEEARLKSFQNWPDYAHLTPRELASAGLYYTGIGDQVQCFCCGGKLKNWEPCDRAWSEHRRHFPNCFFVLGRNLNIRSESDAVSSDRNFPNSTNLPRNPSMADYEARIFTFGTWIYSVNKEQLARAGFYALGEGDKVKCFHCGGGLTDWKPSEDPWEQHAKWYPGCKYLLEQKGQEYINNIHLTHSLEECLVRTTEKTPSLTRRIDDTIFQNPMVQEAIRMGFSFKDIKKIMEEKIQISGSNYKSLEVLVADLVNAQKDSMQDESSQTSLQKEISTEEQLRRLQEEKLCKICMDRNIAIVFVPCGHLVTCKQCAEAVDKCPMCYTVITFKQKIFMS", "assay": "small molecules binding XIAP protein – biophysical, small-molecule microarray, fluorescence 635 nm, primary screen (AID 1181);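 note: score merges 667 nm emission and signal to noise over triplicate slides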", "settings": "higher = more signal"}, "[11]": {"test_system": "XIP peptide (Xip251-270) binding", "assay": "XIP fragment 251-270 binding compounds – biochemical, small-molecule microarray, fluorescence 635/667 nm, 0.1 µg/mL protein, primary screen (AID 1182)", "settings": "fluorescent protein binding, 635 nm, higher = more signal, called active from +8 up or from −8 down"}, "XIP peptide (Xip251-270)": {"test_system": "XIP peptide (Xip251-270)", "assay": "compounds binding XIP fragment 251-270 – biochemical, small-molecule microarray, fluorescence 635/667 nm, 0.5 µg/mL protein, primary screen (AID 1183)", "settings": "fluorescence 635 nm, higher = more signal"}, "[12]": {"assay": "blood-stage malaria parasite viability loss – strain 3D7, DAPI fluorescence, 100 nL, primary screen (AID 1184);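 note: parasites grown inside human red blood cells in medium with human serum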", "settings": "P. falciparum 3D7 growth, 3 d, higher = more signal"}, "[13]": {"molecular_target": "Homeobox protein Hox-A13 (Mus musculus) (UniProt Q62424)", "sequence (Q62424 whole entry, looked up)": "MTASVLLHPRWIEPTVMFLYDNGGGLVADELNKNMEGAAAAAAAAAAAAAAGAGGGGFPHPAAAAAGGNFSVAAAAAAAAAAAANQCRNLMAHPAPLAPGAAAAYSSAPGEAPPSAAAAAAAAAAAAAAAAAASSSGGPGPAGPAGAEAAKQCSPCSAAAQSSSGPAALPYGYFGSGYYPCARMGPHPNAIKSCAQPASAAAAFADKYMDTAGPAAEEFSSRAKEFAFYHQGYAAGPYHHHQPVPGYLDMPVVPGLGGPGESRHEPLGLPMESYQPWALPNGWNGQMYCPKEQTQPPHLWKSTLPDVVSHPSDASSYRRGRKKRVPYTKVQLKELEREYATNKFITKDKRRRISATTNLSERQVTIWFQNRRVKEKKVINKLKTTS", "assay": "disruptors of Hoxa13 oligonucleotide interaction – biochemical, fluorescence polarization, labeled oligonucleotide, primary screen (AID 1185)", "settings": "Hoxa13:DNA binding, 15 min, higher = more signal, called active from +8 up or from −8 down"}, "[14]": {"assay": "blockers of DNA damage checkpoint Chk1 activation – imaging, HeLa, hydroxyurea, phospho-Chk1 antibody, percent positive cells, primary screen (AID 1186)", "settings": "hydroxyurea-induced phospho-Chk1 immunofluorescence imaging, higher = more signal"}, "[15]": {"assay": "blockers of DNA damage checkpoint Chk1 activation – imaging, HeLa, hydroxyurea, phospho-Chk1 nuclear intensity, primary screen (AID 1187)", "settings": "hydroxyurea-induced phospho-Chk1 immunofluorescence imaging, higher = more signal"}}, "note": "The source made the active and inactive calls. Unless noted, the rule behind the calls is not given here."}
{"smiles": "COC(=O)c1nc2oc1CC[C@@H](CO)NC(=O)N(C)Cc1cn(nn1)C[C@H](Cc1ccccc1)NC2=O", "values": [{"measurement": "z-score", "setting": "[1]", "result": 0.395}, {"measurement": "z-score", "setting": "[2]", "result": "-7.59 (inactive)"}, {"measurement": "z-score", "setting": "[3]", "result": "0.456 (inactive)"}, {"measurement": "composite z-score", "setting": "[4]", "result": "-0.773 (inactive)"}, {"measurement": "z-score", "setting": "[5]", "result": "0.113 (inactive)"}, {"measurement": "z-score", "setting": "[6]", "result": "0.219 (inactive)"}, {"measurement": "z-score", "setting": "[7]", "result": "0.0613 (inactive)"}, {"measurement": "z-score", "setting": "[8]", "result": "0.72 (inactive)"}, {"measurement": "z-score", "setting": "[9]", "result": 0.407}, {"measurement": "composite z-score", "setting": "[10]", "result": -0.117}, {"measurement": "composite z-score", "setting": "[11]", "result": "0.827 (inactive)"}, {"measurement": "composite z-score", "setting": "XIP peptide (Xip251-270)", "result": 0.969}, {"measurement": "z-score", "setting": "[12]", "result": 1.24}, {"measurement": "z-score", "setting": "[13]", "result": "-1.31 (inactive)"}, {"measurement": "z-score", "setting": "[14]", "result": "-0.0288 (inactive)"}, {"measurement": "z-score", "setting": "[15]", "result": "-0.455 (inactive)"}]}
{"smiles": "NC(=O)[C@@]1(CCS(=O)(=O)c2ccccc2)N=C(c2ccc(OCCCO)cc2)O[C@H]1c1ccccc1", "values": [{"measurement": "z-score", "setting": "[1]", "result": -0.0687}, {"measurement": "z-score", "setting": "[2]", "result": "-1.38 (inactive)"}, {"measurement": "z-score", "setting": "[3]", "result": "0.837 (inactive)"}, {"measurement": "composite z-score", "setting": "[4]", "result": "-0.319 (inactive)"}, {"measurement": "z-score", "setting": "[5]", "result": "-0.73 (inactive)"}, {"measurement": "z-score", "setting": "[6]", "result": "-0.832 (inactive)"}, {"measurement": "z-score", "setting": "[7]", "result": "0.818 (inactive)"}, {"measurement": "z-score", "setting": "[8]", "result": "0.565 (inactive)"}, {"measurement": "z-score", "setting": "[9]", "result": 0.429}, {"measurement": "composite z-score", "setting": "[10]", "result": 0.0097}, {"measurement": "composite z-score", "setting": "[11]", "result": "1.11 (inactive)"}, {"measurement": "composite z-score", "setting": "XIP peptide (Xip251-270)", "result": 0.863}, {"measurement": "z-score", "setting": "[12]", "result": -1.9}, {"measurement": "z-score", "setting": "[13]", "result": "-6.86 (inactive)"}, {"measurement": "z-score", "setting": "[14]", "result": "0.0218 (inactive)"}, {"measurement": "z-score", "setting": "[15]", "result": "0.56 (inactive)"}]}
{"smiles": "COc1ccc(C#Cc2ccc3c(c2)[C@]2(C(=O)N3)[C@H](C(=O)N3CCc4cc(OC)c(OC)cc4C3)[C@H]3C(=O)O[C@H](c4ccccc4)[C@H](c4ccccc4)N3[C@@H]2c2ccc(OCCO)cc2)cc1", "values": [{"measurement": "z-score", "setting": "[1]", "result": 0.0594}, {"measurement": "z-score", "setting": "[2]", "result": "2.37 (inactive)"}, {"measurement": "z-score", "setting": "[3]", "result": "-0.0819 (inactive)"}, {"measurement": "composite z-score", "setting": "[4]", "result": "-1.04 (inactive)"}, {"measurement": "z-score", "setting": "[5]", "result": "1.66 (inactive)"}, {"measurement": "z-score", "setting": "[6]", "result": "4.19 (inactive)"}, {"measurement": "z-score", "setting": "[7]", "result": "0.452 (inactive)"}, {"measurement": "z-score", "setting": "[8]", "result": "0.593 (inactive)"}, {"measurement": "z-score", "setting": "[9]", "result": 1.5}, {"measurement": "composite z-score", "setting": "[10]", "result": -0.209}, {"measurement": "composite z-score", "setting": "[11]", "result": "0.53 (inactive)"}, {"measurement": "composite z-score", "setting": "XIP peptide (Xip251-270)", "result": 0.598}, {"measurement": "z-score", "setting": "[12]", "result": -1.36}, {"measurement": "z-score", "setting": "[13]", "result": "-2.71 (inactive)"}, {"measurement": "z-score", "setting": "[14]", "result": "-0.122 (inactive)"}, {"measurement": "z-score", "setting": "[15]", "result": "2.93 (inactive)"}]}
{"smiles": "C=C(C(=O)CC[C@@H](OC(=O)c1cccnc1)c1ccc(CO)o1)C(C)C", "values": [{"measurement": "z-score", "setting": "[1]", "result": 0.158}, {"measurement": "z-score", "setting": "[2]", "result": "-0.708 (inactive)"}, {"measurement": "z-score", "setting": "[3]", "result": "0.285 (inactive)"}, {"measurement": "composite z-score", "setting": "[4]", "result": "-0.0661 (inactive)"}, {"measurement": "z-score", "setting": "[5]", "result": "0.437 (inactive)"}, {"measurement": "z-score", "setting": "[6]", "result": "0.113 (inactive)"}, {"measurement": "z-score", "setting": "[7]", "result": "-0.391 (inactive)"}, {"measurement": "z-score", "setting": "[8]", "result": "-0.562 (inactive)"}, {"measurement": "z-score", "setting": "[9]", "result": 0.594}, {"measurement": "composite z-score", "setting": "[10]", "result": 0.396}, {"measurement": "composite z-score", "setting": "[11]", "result": "-0.239 (inactive)"}, {"measurement": "composite z-score", "setting": "XIP peptide (Xip251-270)", "result": 0.249}, {"measurement": "z-score", "setting": "[12]", "result": -0.188}, {"measurement": "z-score", "setting": "[13]", "result": "-4.55 (inactive)"}, {"measurement": "z-score", "setting": "[14]", "result": "0.647 (inactive)"}, {"measurement": "z-score", "setting": "[15]", "result": "0.501 (inactive)"}]}
{"smiles": "O=C1C2C=CC(C(O)C3CC=CCC3)N(n3cnnc3)C2C(=O)N1Cc1ccccc1", "note": "(stereo not given)", "values": [{"measurement": "z-score", "setting": "[1]", "result": -0.854}, {"measurement": "z-score", "setting": "[2]", "result": "0.0086 (inactive)"}, {"measurement": "z-score", "setting": "[3]", "result": "-1.16 (inactive)"}, {"measurement": "composite z-score", "setting": "[4]", "result": "-0.071 (inactive)"}, {"measurement": "z-score", "setting": "[5]", "result": "0.216 (inactive)"}, {"measurement": "z-score", "setting": "[6]", "result": "-0.363 (inactive)"}, {"measurement": "z-score", "setting": "[7]", "result": "-1.59 (inactive)"}, {"measurement": "z-score", "setting": "[8]", "result": "-1.35 (inactive)"}, {"measurement": "z-score", "setting": "[9]", "result": -1.45}, {"measurement": "composite z-score", "setting": "[10]", "result": 0.38}, {"measurement": "composite z-score", "setting": "[11]", "result": "0.887 (inactive)"}, {"measurement": "composite z-score", "setting": "XIP peptide (Xip251-270)", "result": -0.0517}, {"measurement": "z-score", "setting": "[12]", "result": 0.017}, {"measurement": "z-score", "setting": "[13]", "result": "-3.36 (inactive)"}, {"measurement": "z-score", "setting": "[14]", "result": "0.518 (inactive)"}, {"measurement": "z-score", "setting": "[15]", "result": "-0.603 (inactive)"}]}
